Data published in PubChem BioAssay.
Calls of active or inactive are those of the source.

What was measured:
[1] = binders of probe aFSTL3 on microarray, primary screen, stem cell growth factor project, biochemical, small-molecule microarray, fluorescence 635/667 (AID 1064); conditions: higher = more signal;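 further: measures binding of the biotinylated anti-FSTL3 antibody to printed compounds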
[2] = binders from COS7 lysate, DM2A8 probe, primary screen, torsin A project, cell lysate, small-molecule microarray, fluorescence 635/667 (AID 1065); conditions: higher = more signal, COS7 lysate expressing mutant human TOR1A
[3] = binders of probe aFGF2 on microarray, primary screen, stem cell growth factor project, biochemical, small-molecule microarray, fluorescence 635/667 (AID 1067); conditions: higher = more signal;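 further: measures binding of biotinylated aFGF2 protein to printed compounds on slides; z-score merges feature fluorescence and signal-to-noise across triplicate slides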
[4] = binders of probe aFGF10 on microarray, primary screen, stem cell growth factor project, biochemical, small-molecule microarray, fluorescence 635/667 (AID 1071); conditions: higher = more signal;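 further: score merges 667 nm spot intensity and signal to noise from triplicate slides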
[5] = target: Neurogenic locus notch homolog protein 2 (Homo sapiens) (UniProt Q04721); assay: Notch2 binders on small-molecule microarrays, primary screen, biochemical, small-molecule microarray, 635 nm fluorescence, stem cell growth factors (AID 1073); conditions: Notch2 binding, higher = more signal
[6] = target: Pro-neuregulin-1, membrane-bound isoform (Homo sapiens) (UniProt Q02297); assay: NRG1 binders on small-molecule microarrays, primary screen, psychiatric disease protein project, biochemical, small-molecule microarray, fluorescence 635/667 (AID 1075); conditions: NRG1 binding, 635 nm fluorescence, higher = more signal;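 further: score combines 667 nm spot fluorescence with signal to noise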
[7] = tested on: Neuregulin-1 EGF-like domain; assay: binders of neuregulin-1 EGF-like domain, primary screen, biochemical, small-molecule microarray, 635 nm fluorescence (AID 1081); conditions: small-molecule microarray binding, higher = more signal;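 further: binding of the protein to compounds printed on small-molecule microarray slides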
[8] = FRG1 promoter luciferase signal modulators, primary screen, FRG1 inhibition for FSHD, cell-based, C2C12 myotubes, firefly/Renilla luciferase, luminescence (AID 1084); conditions: higher = more signal, called active from +8 up or from −8 down
[9] = binders of probe aFST on microarray, primary screen, stem cell growth factor project, biochemical, small-molecule microarray, fluorescence 635/667 (AID 1086); conditions: higher = more signal;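 further: score merges 667 nm fluorescence with signal-to-noise of each printed compound spot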
[10] = binders of probe aHhip on microarray, primary screen, stem cell growth factor project, biochemical, small-molecule microarray, fluorescence 635/667 (AID 1087); conditions: higher = more signal;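 further: score merges spot fluorescence at 667nm with spot signal to noise ratio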
[11] = tested on: PRMT1 (protein arginine N-methyltransferase 1); assay: PRMT1 binders on small-molecule microarrays, primary screen, biochemical, small-molecule microarray, 635 nm fluorescence (AID 1088); conditions: small-molecule microarray binding, higher = more signal;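 further: binding of Prmt1 protein to compounds spotted on small-molecule microarray slides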
[12] = yeast growth modulation, basal conditions, primary screen, YJM789 clinical isolate, OD600, 24 h (AID 1089);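 further: growth of clinical yeast isolate S. cerevisiae YJM 789 seeded 1000 cells per well; test concentration not given here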; conditions: S. cerevisiae YJM789 growth, higher = more signal, called active from +8 up or from −8 down
[13] = fission yeast growth modulation, primary screen, strain 972, OD600, 24 h, no modulator (AID 1090);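 further: basal condition with compound alone and no growth modifier present; test concentration not given here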; conditions: S. pombe 972 growth, higher = more signal, called active from +8 up or from −8 down
[14] = S. cerevisiae growth modulation with rapamycin, primary screen, strain BY4716, OD600, 96 h (AID 1091); conditions: higher = more signal, called active from +8 up or from −8 down; further: test concentration not given here
[15] = target: Torsin-1A-interacting protein 2 (Homo sapiens) (UniProt Q8NFQ8); assay: LULL1 binders on small-molecule microarray, primary screen, cell lysate, human LULL1 lysate, 635/667 nm fluorescence (AID 1092); conditions: hLULL1 lysate binding, 635 nm fluorescence, higher = more signal;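 further: probe is lysate of COS7 cells overexpressing human LULL1; score merges per-feature 667 nm fluorescence with signal-to-noise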
[16] = E. coli growth modulation, two-sided OD650, primary screen, E. coli filamentation project, strain DRC41, 24 h (AID 1093); conditions: OD650, 24 h, higher = more signal, called active from +8 up or from −8 down;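 further: MC1000 strain lacking acrAB efflux and sulA so SOS filamentation is blocked; test concentration not given here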
[17] = small-molecule microarray binders of probe aLefty2, primary screen, biochemical, biotinylated probe, 635/667 nm fluorescence (AID 1094); conditions: higher = more signal;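 further: score merges spot fluorescence near 667 nm with spot signal-to-noise ratio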
[18] = tested on: Noggin (protein binding on small-molecule microarray); assay: Noggin binders on small-molecule microarray, primary screen, biochemical, 635/667 nm fluorescence (AID 1095); conditions: 635 nm fluorescence, higher = more signal;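 further: score merges 667 nm feature fluorescence with signal to noise over triplicate slides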
[19] = target: Neurogenic locus notch homolog protein 3 (Homo sapiens) (UniProt Q9UM47); assay: NOTCH3 binders on small-molecule microarray, primary screen, biochemical, 635/667 nm fluorescence (AID 1096); conditions: NOTCH3 binding, 635 nm fluorescence, higher = more signal
[20] = small-molecule microarray binders of probe aEGFR, primary screen, biochemical, biotinylated probe, 635/667 nm fluorescence (AID 1097); conditions: higher = more signal;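 further: probe is a biotinylated anti-EGFR antibody binding compounds printed on slides; score combines fluorescence near 667 nm and signal to noise of each spot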

Chain of Neurogenic locus notch homolog protein 3 (Homo sapiens) (Q9UM47 whole entry, looked up): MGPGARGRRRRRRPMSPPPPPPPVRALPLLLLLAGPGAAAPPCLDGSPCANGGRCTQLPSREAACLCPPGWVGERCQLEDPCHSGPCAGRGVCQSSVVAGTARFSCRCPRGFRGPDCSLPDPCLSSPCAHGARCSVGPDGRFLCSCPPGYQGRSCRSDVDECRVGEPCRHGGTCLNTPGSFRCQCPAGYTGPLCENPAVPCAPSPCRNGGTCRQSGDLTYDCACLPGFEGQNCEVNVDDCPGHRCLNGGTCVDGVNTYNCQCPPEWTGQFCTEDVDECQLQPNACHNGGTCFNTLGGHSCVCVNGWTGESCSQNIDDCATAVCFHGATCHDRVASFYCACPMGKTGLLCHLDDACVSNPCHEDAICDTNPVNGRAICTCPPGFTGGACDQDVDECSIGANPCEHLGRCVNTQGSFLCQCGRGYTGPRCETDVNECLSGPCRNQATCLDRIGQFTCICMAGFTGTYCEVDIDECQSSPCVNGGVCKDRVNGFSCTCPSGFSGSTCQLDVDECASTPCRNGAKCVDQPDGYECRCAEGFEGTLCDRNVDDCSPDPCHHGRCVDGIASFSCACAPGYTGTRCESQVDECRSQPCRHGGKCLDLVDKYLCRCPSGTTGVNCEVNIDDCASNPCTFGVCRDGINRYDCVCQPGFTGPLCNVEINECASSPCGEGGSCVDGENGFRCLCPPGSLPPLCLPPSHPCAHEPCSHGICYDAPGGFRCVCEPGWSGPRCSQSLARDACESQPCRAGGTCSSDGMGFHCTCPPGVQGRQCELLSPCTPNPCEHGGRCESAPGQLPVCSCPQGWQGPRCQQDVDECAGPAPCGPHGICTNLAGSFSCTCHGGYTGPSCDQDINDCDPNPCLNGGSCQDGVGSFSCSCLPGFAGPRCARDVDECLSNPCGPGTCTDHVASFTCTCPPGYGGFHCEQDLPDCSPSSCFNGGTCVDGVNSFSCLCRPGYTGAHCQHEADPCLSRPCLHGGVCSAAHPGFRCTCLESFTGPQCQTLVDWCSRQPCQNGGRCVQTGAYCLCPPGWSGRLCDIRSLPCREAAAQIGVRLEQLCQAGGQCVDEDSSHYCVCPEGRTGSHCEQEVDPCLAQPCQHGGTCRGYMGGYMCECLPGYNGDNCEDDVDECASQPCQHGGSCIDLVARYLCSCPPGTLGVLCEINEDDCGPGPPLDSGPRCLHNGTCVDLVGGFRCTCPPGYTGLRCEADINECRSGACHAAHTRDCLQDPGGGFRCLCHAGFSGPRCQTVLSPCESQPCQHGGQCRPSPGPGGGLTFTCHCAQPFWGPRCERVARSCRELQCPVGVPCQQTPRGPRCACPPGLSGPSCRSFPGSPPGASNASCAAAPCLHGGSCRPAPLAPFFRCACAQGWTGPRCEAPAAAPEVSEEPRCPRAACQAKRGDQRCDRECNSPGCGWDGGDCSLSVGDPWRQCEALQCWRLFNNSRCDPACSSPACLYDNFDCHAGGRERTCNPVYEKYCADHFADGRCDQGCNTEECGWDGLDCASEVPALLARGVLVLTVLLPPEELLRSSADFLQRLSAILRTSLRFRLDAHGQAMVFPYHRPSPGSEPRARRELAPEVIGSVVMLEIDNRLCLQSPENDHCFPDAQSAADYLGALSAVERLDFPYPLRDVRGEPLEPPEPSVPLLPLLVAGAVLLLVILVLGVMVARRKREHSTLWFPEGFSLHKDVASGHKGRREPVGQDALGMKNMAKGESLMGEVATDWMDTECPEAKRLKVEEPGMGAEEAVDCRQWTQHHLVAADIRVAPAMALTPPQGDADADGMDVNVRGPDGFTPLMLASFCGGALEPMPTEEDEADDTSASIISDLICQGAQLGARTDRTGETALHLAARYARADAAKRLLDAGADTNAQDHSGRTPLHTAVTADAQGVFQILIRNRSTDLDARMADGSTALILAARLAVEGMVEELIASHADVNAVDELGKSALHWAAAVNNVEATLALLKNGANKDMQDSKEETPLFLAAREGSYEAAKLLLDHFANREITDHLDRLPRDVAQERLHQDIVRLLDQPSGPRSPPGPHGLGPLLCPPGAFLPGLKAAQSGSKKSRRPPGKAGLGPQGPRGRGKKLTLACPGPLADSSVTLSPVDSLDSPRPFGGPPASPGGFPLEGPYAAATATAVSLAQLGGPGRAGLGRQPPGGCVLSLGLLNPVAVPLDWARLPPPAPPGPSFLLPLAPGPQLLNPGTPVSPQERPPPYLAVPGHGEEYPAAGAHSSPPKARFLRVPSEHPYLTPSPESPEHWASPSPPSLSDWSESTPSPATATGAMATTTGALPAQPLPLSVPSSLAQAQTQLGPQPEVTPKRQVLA
Chain of Torsin-1A-interacting protein 2 (Homo sapiens) (Q8NFQ8 whole entry, looked up): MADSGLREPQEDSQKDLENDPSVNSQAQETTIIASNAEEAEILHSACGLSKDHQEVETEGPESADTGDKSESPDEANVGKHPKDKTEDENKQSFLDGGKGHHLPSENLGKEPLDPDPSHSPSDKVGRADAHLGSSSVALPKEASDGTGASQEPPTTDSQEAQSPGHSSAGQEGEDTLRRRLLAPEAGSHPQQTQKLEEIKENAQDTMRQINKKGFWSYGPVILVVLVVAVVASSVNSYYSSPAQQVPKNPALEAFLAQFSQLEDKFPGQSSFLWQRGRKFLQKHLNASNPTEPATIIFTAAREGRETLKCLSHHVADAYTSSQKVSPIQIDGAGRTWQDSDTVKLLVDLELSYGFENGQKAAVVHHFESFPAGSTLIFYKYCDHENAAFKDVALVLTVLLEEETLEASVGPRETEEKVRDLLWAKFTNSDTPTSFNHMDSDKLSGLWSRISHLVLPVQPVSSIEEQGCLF
Chain of Pro-neuregulin-1, membrane-bound isoform (Homo sapiens) (Q02297 whole entry, looked up, the tested form may be a part, canonical isoform): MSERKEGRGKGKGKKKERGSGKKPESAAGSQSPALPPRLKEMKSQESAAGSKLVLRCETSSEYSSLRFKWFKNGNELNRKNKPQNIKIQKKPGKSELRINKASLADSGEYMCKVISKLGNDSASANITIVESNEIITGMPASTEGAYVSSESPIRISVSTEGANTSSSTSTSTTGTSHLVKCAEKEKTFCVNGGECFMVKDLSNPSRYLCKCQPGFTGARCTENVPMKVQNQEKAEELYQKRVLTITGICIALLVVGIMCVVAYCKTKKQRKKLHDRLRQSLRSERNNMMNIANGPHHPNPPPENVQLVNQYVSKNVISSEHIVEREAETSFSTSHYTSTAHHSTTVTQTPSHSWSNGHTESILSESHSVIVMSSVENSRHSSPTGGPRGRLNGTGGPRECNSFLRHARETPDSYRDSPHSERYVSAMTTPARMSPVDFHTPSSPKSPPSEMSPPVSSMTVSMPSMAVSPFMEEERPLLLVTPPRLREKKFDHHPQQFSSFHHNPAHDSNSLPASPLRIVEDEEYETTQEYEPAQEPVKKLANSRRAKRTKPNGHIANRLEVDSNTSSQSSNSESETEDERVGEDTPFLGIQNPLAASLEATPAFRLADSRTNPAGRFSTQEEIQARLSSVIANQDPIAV

SMILES | composite z-score [1] | composite z-score [2] | composite z-score [3] | composite z-score [4] | composite z-score [5] | composite z-score [6] | composite z-score [7] | z-score [8] | composite z-score [9] | composite z-score [10] | composite z-score [11] | z-score [12] | z-score [13] | z-score [14] | composite z-score [15] | z-score [16] | composite z-score [17] | composite z-score [18] | composite z-score [19] | composite z-score [20]
COCCOC(=O)N1C(=O)[C@@]2(c3cc(C#Cc4ccc(OC)cc4)ccc31)[C@H](C(=O)Nc1nc3ccccc3s1)[C@H]1C(=O)O[C@H](c3ccccc3)[C@H](c3ccccc3)N1[C@@H]2c1ccc(OCCO)cc1 | -0.51 | 0.661 | -0.0569 | 0.784 | 1.21 | 0.138 | 1.11 | 4.61 (inactive) | 0.632 | -0.0618 | 1.56 | 3.34 (inactive) | 2.1 (inactive) | 4.58 (inactive) | 1.02 | 0.575 (inactive) | -0.0699 | 1.54 | 1.13 | 0.0311
CC(C)(C)OC(=O)CC[C@]1(C(=O)NCC(O)CO)N=C(c2ccc(OCCCO)cc2)O[C@H]1c1ccccc1 (stereo not given in full) | 1.07 | 1.58 | -0.0099 | 0.391 | 0.493 | 0.866 | 1.33 | 0.974 (inactive) | 0.36 | -0.323 | -0.362 | -0.866 (inactive) | -0.956 (inactive) | -0.744 (inactive) | 3.45 | 1.91 (inactive) | 0.0424 | -0.837 | -0.89 | 0.109
C=CCC(OC(C)=O)[C@@H]1[C@@H](N(Cc2cccc3ccccc23)C(=O)Cc2ccc(F)cc2)c2cc(OCCCO)ccc2N1C(=O)c1ccc2ccccc2n1 (stereo not given in full) | 0.258 | -0.0938 | 0.0631 | 0.0908 | 0.179 | 0.0429 | -0.429 | -1.11 (inactive) | 0.382 | 0.347 | -0.293 | -0.145 (inactive) | 0.732 (inactive) | -0.342 (inactive) | 0.511 | 0.265 (inactive) | 0.15 | -0.283 | 0.104 | -0.0897
COC(=O)[C@@]1(Cc2ccc(F)cc2)[C@H]2c3cc(C(=O)N4CCCC4)n(CCc4ccc(O)c(O)c4)c3C[C@H]2CN1C(=O)c1ccccc1 | 1.41 | 0.109 | 0.57 | 0.146 | 1.38 | 2.3 | 1.29 | 0.332 (inactive) | 1.05 | 2.44 | -0.522 | 1.34 (inactive) | 1.16 (inactive) | 1.96 (inactive) | 3.22 | -0.469 (inactive) | 1.17 | -0.97 | -1.04 | 0.978
CC1=C[C@@]2(CO)C(=O)[C@]3(CO3)[C@@H]1[C@H]1[C@]2(C)C=C(CO)C(=O)[C@]12CO2 | -0.457 | -0.42 | -0.0782 | 0.345 | 0.31 | 0.194 | 0.677 | -1.35 (inactive) | 0.614 | 0.459 | 0.295 | -1.32 (inactive) | -9.27 (active) | -0.946 (inactive) | 0.0091 | 0.179 (inactive) | -0.113 | 0.177 | 0.652 | -0.276
